In PubChem BioAssay:

test: basal RPMI8226 mitochondrial membrane potential changes, profiling panel, cell-based, JC-1 fluorescence, 24 h, 100 nL compound (AID 1169); conditions: RPMI8226 myeloma, JC-1 mitochondrial potential fluorescence, higher = more signal
Note: test concentration not given here.

| Structure (SMILES) | z-score |
| --- | --- |
| C=C(C(=O)CC[C@H](OC(=O)c1cccnc1)c1ccc(OCCO)cc1)C(C)C | -0.634 |
| CC(C)CNC(=O)[C@@]1(C)c2ccccc2C(=O)N(Cc2ccccc2)[C@H]1c1ccc(CO)cc1 | 0.0136 |
| CC(C)(C)OC(=O)CC[C@]1(C(=O)O)COC(c2ccc(OCCCO)cc2)=N1 | -0.812 |
| COc1ccc([Si](C)(C)[C@@H]2[C@@H](CC(=O)N(CCO)Cc3ccccc3)O[C@]3(C(=O)N(Cc4ccc(N5CCOC5=O)cc4)c4ccccc43)[C@H]2C)cc1 | -1.01 |
| CCCCC=C[C@@H](NC(=O)CCc1ccccc1)c1ccccc1 | -0.85 |
| C=C(/C(=C/C[C@@H](OC(=O)c1ccncc1)c1ccccc1OCCO)c1cnc2ccccc2c1)C(C)C | 0.14 |
| C=C(CCCC)/C(=C/C[C@@H](OC(=O)c1ccncc1)c1ccccc1OCCO)c1cc(C(=O)OC)ccc1OC | -0.497 |
| CC(C)N1C(=O)c2ccccc2[C@](C)(C(=O)O)[C@@H]1c1ccc(CO)cc1 | 0.663 |
| COC(=O)[C@@]1(Cc2ccc(OC)cc2)[C@H]2c3cc(C(=O)N(C)C)n(Cc4cc(C)n(C)n4)c3C[C@H]2CN1C(=O)c1ccccc1 | 0.534 |

test: basal MM1S mitochondrial membrane potential changes, profiling panel, cell-based, JC-1 fluorescence, 24 h, 100 nL compound (AID 1170); conditions: higher = more signal

| Structure (SMILES) | z-score |
| --- | --- |
| CN(C)C(=O)[C@@]1(CCS(=O)(=O)c2ccccc2)N=C(c2ccc(OCCCO)cc2)O[C@H]1c1ccccc1CN=[N+]=[N-] | -1.31 |
| Cc1ccc(S[C@]2(C(=O)NCc3ccccc3)CC(=O)N(C3Cc4ccccc4C3)[C@@H]2c2ccc(CO)cc2I)cc1 | -0.972 |
| C=C(C)[C@@H]1CC=C(C(O)C2C=CC3C(=O)N(C4CCCCC4)C(=O)C3N2Nc2ccc(OC)cc2)CC1 (stereo partly drawn) | -1.4 |
| CC(C)(C)N1CC=CC23O[C@@H]4C=CCCOC(=O)C4[C@H]2C(=O)N(CCCO)[C@@H]3C1=O (stereo partly drawn) | -0.0658 |
| CN(C)C(=O)[C@]1(Cc2ccccc2N=[N+]=[N-])N=C(c2ccc(OCCCO)cc2)O[C@@H]1c1ccccc1CN=[N+]=[N-] | -1.09 |
| COC(=O)[C@@]1(Cc2ccc(OC)cc2)[C@H]2c3cc(C(=O)N4CCCC4)n(Cc4ccc(C)o4)c3C[C@H]2CN1C(=O)c1ccccc1 | -2.9 |
| [N-]=[N+]=NCc1ccccc1C[C@]1(C(=O)NCCN2CCOCC2)N=C(c2ccc(OCCCO)cc2)O[C@H]1c1ccccc1 | -0.54 |
| CCCCCCC#C[Si](O[C@H](c1ccccc1)c1cn(Cc2cccc(Cl)c2)nn1)(C(C)C)C(C)C | -1.06 |
| COCCOC(=O)N1C(=O)[C@@]2(c3cc(C#CC4(O)CCCCCC4)ccc31)[C@H](C(=O)N1CCN(c3ncccn3)CC1)[C@H]1C(=O)O[C@H](c3ccccc3)[C@H](c3ccccc3)N1[C@@H]2c1ccc(O)cc1 | 0.532 |
| COc1ccc(C(=O)Nc2ccc3c(c2)[C@]2(O[C@@H](CCO)[C@H]([Si](C)(C)c4ccc(OC)cc4)[C@H]2C)C(=O)N3Cc2ccccc2)cc1 | -0.497 |
| COc1ccc([Si](C)(C)[C@@H]2[C@@H](CCO)O[C@]3(C(=O)N(Cc4ccccc4)c4ccc(N5CCCCC5=O)cc43)[C@H]2C)cc1 | -0.786 |
| C#CCNS(=O)(=O)N(C)C | -0.777 |
| COCCCNC(=O)[C@]1(CCS(=O)(=O)c2ccccc2)N=C(c2ccc(OCCCO)cc2)O[C@@H]1c1ccccc1 | -0.801 |
| CC(=O)NCCCC[C@@H]1NC(=O)[C@@H]2C[C@H](C(=O)NCCCC[N+](C)(C)C)[C@H](c3cccc(OCCO)c3)N2C1=O | 0.235 |
| CCCC[C@@H](O)C1=C(COc2ccccc2)Cn2c(=O)n(-c3ccccc3)c(=O)n2[C@H]1CO | 0.277 |
| C=CCOC(=O)[C@H]1[C@@H]2C(=O)O[C@@H](c3ccccc3)[C@@H](c3ccccc3)N2[C@@H](c2ccc(OCCOC(=O)[C@H]3C[C@H]4C(=O)N[C@@H](CCCCN(C)C)C(=O)N4[C@H]3c3ccc(O)cc3)cc2)[C@]12C(=O)Nc1ccccc12 | -0.391 |
| C=CCNC(=O)[C@H]1[C@@H]2C(=O)O[C@@H](c3ccccc3)[C@@H](c3ccccc3)N2[C@@H](c2ccc(OCCO)cc2)[C@]12C(=O)N(C(=O)OCCOC)c1ccc(C#CC3=CCCCC3)cc12 | -1.05 |
| COC(=O)[C@@]1(Cc2ccccc2)[C@H]2c3cc(C(=O)N4CCCC4)n(Cc4ccc(OC(F)(F)F)cc4)c3C[C@H]2CN1C(=O)c1ccccc1 | -0.934 |
| COc1ccc([Si](C)(C)[C@H]2[C@H](CCn3cc(CCO)nn3)O[C@@]3(C(=O)N(Cc4cccc(N5C(=O)c6cccc7cccc5c67)c4)c4ccccc43)[C@@H]2C)cc1 | -2.03 |
